# Experimental data published in PMC7862700, “An all-to-all approach to the identification of sequence-specific readers for epigenetic DNA modifications on cytosine”.
# Assays:
# Test in all cases: DAPPL (digital affinity profiling via proximity ligation, sequencing); 10 mM Tris-HCl pH 7.5, 50 mM NaCl, 1 mM DTT, 4% glycerol, room temperature, 30 min; GST-TFs on glutathione beads, 16-mer random dsDNA library, 0.1% formaldehyde crosslink after washing; high values mean tight binding
# FLI1 = molecular target: T1, FLI1 (Homo sapiens, UniProt Q01543 1-452); conditions: protein: recombinant; tags: N-terminal GST; dsDNA, one strand shown
# T1 sequence: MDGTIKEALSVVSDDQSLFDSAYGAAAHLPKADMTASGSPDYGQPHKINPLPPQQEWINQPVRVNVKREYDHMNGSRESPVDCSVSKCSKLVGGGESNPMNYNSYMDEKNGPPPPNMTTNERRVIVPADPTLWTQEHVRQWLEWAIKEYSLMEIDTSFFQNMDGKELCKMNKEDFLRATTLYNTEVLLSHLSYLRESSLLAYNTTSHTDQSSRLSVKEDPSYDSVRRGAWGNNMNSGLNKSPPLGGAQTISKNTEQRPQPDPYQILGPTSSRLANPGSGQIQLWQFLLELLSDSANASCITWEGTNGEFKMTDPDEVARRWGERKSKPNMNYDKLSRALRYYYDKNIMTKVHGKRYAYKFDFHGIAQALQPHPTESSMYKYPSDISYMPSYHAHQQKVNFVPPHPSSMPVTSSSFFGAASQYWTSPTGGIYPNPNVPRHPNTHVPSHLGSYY
# In short: (§1)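 Each value of binding signal is a hexamer's read frequency for a factor divided by the same hexamer's frequency in the tag-only sample. Barcoded, bead-captured GST fusions of human transcription factors made in yeast were pooled with that sample and incubated with 200 nmole of a random double-stranded 16-mer DNA library in Tris/NaCl/DTT/glycerol buffer at room temperature for 30 min. Washing, 0.1% formaldehyde crosslinking, proximity ligation, PCR and Illumina NextSeq500 sequencing followed.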
# ELK1 = molecular target: T2, ELK1 (Homo sapiens, UniProt P19419 1-428); conditions: protein: recombinant; tags: N-terminal GST; dsDNA, one strand shown
# T2 sequence: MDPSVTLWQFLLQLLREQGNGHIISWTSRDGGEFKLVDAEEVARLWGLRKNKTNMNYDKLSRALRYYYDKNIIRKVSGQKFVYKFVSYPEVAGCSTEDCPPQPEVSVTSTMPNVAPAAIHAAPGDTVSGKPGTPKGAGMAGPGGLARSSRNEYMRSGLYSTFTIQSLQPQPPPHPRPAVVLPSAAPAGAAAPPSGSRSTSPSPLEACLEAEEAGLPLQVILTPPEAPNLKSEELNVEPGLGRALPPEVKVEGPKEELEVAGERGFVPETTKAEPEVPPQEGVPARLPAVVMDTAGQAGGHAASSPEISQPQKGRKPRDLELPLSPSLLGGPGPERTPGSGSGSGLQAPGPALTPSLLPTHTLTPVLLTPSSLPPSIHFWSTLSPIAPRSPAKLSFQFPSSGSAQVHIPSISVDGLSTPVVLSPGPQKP
# In short: as §1
# GABPA = molecular target: T3, GABPA (Homo sapiens, UniProt Q06546 1-454); conditions: protein: recombinant; tags: N-terminal GST; dsDNA, one strand shown
# T3 sequence: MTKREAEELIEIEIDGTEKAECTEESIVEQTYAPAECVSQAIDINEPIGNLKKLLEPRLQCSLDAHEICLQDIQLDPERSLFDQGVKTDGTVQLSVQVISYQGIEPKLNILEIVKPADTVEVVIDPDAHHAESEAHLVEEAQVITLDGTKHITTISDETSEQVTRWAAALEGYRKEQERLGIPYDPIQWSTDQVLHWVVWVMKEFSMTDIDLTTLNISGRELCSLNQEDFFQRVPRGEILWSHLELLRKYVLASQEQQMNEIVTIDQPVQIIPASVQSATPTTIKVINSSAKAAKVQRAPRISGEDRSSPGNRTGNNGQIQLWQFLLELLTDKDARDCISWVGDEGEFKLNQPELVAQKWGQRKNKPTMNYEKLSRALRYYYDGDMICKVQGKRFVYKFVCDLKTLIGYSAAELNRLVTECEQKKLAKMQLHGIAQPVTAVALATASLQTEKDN
# In short: as §1
# ERG = molecular target: T4, ERG (Homo sapiens, UniProt P11308 1-479); conditions: protein: recombinant; tags: N-terminal GST; dsDNA, one strand shown
# T4 sequence: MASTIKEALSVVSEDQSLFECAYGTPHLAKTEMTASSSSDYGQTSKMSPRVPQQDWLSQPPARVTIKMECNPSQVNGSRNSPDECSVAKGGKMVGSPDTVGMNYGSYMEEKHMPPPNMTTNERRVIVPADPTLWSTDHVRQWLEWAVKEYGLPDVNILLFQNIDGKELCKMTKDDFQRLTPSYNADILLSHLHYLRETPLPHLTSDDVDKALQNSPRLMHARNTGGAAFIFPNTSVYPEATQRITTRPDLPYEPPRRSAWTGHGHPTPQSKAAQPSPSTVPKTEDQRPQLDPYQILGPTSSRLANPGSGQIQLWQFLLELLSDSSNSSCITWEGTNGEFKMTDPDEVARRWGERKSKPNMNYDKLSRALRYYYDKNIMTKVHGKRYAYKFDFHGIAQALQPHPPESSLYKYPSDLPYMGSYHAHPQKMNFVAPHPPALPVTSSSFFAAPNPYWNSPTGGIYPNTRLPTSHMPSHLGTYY
# In short: as §1
# ELF1 = ELF1 (Homo sapiens, UniProt P32519 1-619); conditions: protein: recombinant; tags: N-terminal GST; dsDNA, one strand shown
# In short: as §1
# EHF = molecular target: T5, EHF (Homo sapiens, UniProt Q9NZC4 1-300); conditions: protein: recombinant; tags: N-terminal GST; dsDNA, one strand shown
# T5 sequence: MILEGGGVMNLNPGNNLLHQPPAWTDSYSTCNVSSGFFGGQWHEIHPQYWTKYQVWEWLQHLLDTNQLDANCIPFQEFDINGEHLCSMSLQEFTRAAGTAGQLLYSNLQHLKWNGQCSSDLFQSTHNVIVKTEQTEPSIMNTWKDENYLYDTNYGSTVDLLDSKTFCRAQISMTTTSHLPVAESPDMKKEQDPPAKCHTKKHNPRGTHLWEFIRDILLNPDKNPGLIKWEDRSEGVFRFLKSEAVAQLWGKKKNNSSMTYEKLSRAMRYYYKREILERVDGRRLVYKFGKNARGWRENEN
# In short: as §1
# SPI1 = SPI1 (Homo sapiens, UniProt P17947 1-270); conditions: protein: recombinant; tags: N-terminal GST; dsDNA, one strand shown
# In short: as §1
# SPIB = SPIB (Homo sapiens, UniProt Q01892 1-262); conditions: protein: recombinant; tags: N-terminal GST; dsDNA, one strand shown
# In short: as §1
# ELK3 = molecular target: T6, ELK3 (Homo sapiens, UniProt P41970 1-407); conditions: protein: recombinant; tags: N-terminal GST; dsDNA, one strand shown
# T6 sequence: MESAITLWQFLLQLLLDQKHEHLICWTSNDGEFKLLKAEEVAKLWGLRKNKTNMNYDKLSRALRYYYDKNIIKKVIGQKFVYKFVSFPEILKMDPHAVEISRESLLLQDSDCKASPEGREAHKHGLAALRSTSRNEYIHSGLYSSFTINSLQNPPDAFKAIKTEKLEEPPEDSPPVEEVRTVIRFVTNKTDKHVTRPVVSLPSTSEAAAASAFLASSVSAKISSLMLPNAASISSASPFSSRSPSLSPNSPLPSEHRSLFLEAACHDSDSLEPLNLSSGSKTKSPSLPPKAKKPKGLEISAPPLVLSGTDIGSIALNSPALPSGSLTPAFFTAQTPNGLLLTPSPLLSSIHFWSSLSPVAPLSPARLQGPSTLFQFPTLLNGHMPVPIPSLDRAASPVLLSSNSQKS
# In short: as §1
# FEV = molecular target: T7, FEV (Homo sapiens, UniProt Q99581 1-238); conditions: protein: recombinant; tags: N-terminal GST; dsDNA, one strand shown
# T7 sequence: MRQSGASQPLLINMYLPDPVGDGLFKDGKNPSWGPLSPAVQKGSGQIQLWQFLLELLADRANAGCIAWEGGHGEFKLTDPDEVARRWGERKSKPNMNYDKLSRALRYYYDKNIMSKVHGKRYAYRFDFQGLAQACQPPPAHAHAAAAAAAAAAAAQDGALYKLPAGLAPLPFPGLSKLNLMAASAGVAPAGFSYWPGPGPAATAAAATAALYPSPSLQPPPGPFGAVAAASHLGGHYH
# In short: as §1
# ETV5 = ETV5 (Homo sapiens, UniProt P41161 1-510); conditions: protein: recombinant; tags: N-terminal GST; dsDNA, one strand shown
# In short: as §1
# HSF1 = HSF1 (Homo sapiens, UniProt Q00613 1-529); conditions: protein: recombinant; tags: N-terminal GST; chain copies: 3; dsDNA, one strand shown
# In short: as §1
# SPIC = molecular target: T8, SPIC (Homo sapiens, UniProt Q8N5J4 1-248); conditions: protein: recombinant; tags: N-terminal GST; dsDNA, one strand shown
# T8 sequence: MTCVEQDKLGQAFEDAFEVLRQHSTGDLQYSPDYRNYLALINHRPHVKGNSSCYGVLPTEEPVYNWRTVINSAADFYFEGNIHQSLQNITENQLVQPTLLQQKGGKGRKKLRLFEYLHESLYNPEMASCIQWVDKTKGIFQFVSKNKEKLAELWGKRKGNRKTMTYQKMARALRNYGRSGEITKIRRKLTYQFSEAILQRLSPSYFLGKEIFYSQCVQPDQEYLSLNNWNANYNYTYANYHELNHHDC
# In short: as §1
# ELF4 = ELF4 (Homo sapiens, UniProt Q99607 1-663); conditions: protein: recombinant; tags: N-terminal GST; dsDNA, one strand shown
# In short: as §1
# ELK4 = molecular target: T9, ELK4 (Homo sapiens, UniProt P28324-2 1-405); conditions: protein: recombinant; tags: N-terminal GST; dsDNA, one strand shown
# T9 sequence: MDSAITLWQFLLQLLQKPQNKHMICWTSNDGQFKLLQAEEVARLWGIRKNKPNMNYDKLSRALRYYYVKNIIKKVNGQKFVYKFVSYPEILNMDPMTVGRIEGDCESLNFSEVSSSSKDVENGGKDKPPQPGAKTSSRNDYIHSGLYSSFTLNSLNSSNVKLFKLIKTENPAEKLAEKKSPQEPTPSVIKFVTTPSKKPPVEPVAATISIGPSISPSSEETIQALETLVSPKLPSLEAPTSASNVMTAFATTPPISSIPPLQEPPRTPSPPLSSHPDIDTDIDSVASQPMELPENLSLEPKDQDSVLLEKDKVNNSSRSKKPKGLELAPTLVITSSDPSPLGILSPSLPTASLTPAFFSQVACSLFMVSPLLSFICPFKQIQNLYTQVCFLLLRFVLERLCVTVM
# In short: as §1
# ETV2 = molecular target: T10, ETV2 (Homo sapiens, UniProt O00321 1-342); conditions: protein: recombinant; tags: N-terminal GST; dsDNA, one strand shown
# T10 sequence: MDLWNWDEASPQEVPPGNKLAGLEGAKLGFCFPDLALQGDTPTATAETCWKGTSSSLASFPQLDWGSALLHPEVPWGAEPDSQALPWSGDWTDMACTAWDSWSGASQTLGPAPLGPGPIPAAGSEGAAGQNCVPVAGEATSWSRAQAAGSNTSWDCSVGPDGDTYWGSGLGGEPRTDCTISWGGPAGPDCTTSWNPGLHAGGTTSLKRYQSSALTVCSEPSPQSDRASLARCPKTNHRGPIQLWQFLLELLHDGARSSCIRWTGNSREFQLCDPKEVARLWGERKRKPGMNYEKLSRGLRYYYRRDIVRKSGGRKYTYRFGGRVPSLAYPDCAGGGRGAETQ
# In short: as §1
# ELF3 = molecular target: T11, ELF3 (Homo sapiens, UniProt P78545 1-371); conditions: protein: recombinant; tags: N-terminal GST; dsDNA, one strand shown
# T11 sequence: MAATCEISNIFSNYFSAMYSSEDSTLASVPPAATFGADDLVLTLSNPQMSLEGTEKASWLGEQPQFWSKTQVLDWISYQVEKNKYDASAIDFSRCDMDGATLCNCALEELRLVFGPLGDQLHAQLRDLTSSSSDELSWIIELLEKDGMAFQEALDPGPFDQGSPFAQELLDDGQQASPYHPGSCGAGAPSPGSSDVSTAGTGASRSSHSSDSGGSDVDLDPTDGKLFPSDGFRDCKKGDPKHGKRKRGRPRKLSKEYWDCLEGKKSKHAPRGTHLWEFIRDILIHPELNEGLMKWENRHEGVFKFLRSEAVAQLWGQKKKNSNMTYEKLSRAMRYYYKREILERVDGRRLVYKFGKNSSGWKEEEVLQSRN
# In short: as §1
# CRX = CRX (Homo sapiens, UniProt O43186 1-299); conditions: protein: recombinant; tags: N-terminal GST; dsDNA, one strand shown
# In short: as §1
# ETV1 = ETV1 (Homo sapiens, UniProt P50549 1-477); conditions: protein: recombinant; tags: N-terminal GST; dsDNA, one strand shown
# In short: as §1
# Sequence of ETV1 (P50549 whole entry): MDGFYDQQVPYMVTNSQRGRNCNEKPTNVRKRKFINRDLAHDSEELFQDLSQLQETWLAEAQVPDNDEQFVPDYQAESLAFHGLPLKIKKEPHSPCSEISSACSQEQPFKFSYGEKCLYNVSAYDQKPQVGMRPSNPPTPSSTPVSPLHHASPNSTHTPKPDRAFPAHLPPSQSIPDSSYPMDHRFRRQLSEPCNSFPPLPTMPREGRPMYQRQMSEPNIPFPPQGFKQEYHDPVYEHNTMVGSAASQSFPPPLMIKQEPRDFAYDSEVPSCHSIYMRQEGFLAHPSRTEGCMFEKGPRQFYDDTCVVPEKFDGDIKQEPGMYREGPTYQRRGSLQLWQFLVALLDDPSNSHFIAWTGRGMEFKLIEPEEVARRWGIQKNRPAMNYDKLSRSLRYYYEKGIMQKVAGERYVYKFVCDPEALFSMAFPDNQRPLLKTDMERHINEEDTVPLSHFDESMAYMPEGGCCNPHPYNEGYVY
# Sequence of ELF1 (P32519 whole entry): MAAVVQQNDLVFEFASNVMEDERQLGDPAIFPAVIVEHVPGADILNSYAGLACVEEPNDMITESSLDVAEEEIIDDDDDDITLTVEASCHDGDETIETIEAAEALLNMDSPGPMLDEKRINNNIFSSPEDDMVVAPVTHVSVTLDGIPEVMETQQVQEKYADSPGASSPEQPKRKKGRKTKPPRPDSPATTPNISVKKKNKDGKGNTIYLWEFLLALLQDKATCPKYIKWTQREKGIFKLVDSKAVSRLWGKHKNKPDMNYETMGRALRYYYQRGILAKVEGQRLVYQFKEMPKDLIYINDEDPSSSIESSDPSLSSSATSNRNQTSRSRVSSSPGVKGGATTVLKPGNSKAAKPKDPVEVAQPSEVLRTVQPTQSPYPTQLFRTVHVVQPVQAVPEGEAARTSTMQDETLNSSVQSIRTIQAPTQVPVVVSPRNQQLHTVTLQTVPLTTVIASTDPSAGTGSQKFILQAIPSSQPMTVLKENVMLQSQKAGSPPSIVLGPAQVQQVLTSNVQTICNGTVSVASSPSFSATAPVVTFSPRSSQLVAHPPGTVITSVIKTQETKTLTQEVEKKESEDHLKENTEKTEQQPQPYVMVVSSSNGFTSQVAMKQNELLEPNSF
# Sequence of CRX (O43186 whole entry): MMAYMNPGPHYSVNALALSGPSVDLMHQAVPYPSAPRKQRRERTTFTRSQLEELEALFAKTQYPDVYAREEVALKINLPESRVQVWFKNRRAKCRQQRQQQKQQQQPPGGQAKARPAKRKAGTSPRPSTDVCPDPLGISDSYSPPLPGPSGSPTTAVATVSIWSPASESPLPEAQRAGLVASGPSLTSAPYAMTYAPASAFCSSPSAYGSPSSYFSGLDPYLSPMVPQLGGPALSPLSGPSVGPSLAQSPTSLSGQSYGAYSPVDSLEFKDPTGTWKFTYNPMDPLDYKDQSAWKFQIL
# Sequence of SPIB (Q01892 whole entry): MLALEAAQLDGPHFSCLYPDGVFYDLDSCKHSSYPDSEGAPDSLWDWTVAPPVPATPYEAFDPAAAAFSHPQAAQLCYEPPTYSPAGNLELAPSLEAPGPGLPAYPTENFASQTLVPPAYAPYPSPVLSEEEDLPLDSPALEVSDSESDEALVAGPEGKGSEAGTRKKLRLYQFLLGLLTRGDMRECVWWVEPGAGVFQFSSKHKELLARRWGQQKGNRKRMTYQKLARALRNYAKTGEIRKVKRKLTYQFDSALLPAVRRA
# Sequence of HSF1 (Q00613 whole entry): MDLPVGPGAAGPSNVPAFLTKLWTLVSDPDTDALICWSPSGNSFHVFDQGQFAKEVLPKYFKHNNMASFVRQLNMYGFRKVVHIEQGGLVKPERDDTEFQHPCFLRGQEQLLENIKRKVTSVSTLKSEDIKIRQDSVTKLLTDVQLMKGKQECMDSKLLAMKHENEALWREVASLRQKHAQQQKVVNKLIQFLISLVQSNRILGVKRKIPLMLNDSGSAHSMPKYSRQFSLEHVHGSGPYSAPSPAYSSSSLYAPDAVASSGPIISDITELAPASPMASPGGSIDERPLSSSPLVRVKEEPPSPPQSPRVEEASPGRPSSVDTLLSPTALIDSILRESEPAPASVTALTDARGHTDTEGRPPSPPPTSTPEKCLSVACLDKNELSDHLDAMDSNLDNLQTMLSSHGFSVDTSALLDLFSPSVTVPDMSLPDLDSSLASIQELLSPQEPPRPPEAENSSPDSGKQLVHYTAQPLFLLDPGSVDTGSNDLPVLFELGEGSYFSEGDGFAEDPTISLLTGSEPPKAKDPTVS
# Sequence of ELF4 (Q99607 whole entry): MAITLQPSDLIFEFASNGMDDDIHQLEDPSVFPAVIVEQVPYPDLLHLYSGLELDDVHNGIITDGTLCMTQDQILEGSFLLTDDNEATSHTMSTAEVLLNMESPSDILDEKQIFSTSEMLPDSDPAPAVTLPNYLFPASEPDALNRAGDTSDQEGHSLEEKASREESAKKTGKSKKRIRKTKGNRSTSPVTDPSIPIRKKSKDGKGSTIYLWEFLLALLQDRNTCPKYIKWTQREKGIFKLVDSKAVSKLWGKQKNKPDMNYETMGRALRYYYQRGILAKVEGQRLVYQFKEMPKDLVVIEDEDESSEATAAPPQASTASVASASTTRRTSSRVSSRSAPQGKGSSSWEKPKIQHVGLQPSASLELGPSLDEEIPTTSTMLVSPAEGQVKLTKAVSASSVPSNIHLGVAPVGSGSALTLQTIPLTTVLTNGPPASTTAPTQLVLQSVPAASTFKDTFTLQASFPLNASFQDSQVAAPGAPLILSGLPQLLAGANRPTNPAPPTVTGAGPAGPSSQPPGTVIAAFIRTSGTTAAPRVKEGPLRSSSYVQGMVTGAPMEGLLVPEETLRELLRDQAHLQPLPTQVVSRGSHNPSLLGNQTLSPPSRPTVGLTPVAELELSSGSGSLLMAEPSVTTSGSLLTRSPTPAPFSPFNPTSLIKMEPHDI
# Sequence of ETV5 (P41161 whole entry): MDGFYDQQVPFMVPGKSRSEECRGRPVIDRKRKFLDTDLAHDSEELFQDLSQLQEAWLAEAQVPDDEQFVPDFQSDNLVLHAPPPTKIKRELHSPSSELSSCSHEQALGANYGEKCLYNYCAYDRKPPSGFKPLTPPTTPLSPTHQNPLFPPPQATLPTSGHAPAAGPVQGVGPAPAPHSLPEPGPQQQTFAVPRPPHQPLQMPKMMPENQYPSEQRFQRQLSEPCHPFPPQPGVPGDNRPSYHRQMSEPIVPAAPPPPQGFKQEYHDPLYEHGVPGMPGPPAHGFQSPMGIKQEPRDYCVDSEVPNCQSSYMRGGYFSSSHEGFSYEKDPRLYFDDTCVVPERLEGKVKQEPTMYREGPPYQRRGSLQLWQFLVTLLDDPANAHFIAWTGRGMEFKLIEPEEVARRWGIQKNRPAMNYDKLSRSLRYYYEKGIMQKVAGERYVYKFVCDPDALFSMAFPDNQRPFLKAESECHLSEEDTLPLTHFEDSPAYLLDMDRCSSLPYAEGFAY
sequence,measurement,setting,value
TTCATG,binding signal,FLI1,"1.35 fold enrichment (6-mer frequency, TF over GST control)"
same,binding signal,ELK1,"1.26 fold enrichment (6-mer frequency, TF over GST control)"
same,binding signal,GABPA,"1.35 fold enrichment (6-mer frequency, TF over GST control)"
same,binding signal,ERG,"1.28 fold enrichment (6-mer frequency, TF over GST control)"
same,binding signal,ELF1,"1.33 fold enrichment (6-mer frequency, TF over GST control)"
same,binding signal,EHF,"1.29 fold enrichment (6-mer frequency, TF over GST control)"
same,binding signal,SPI1,"1.32 fold enrichment (6-mer frequency, TF over GST control)"
same,binding signal,SPIB,"1.34 fold enrichment (6-mer frequency, TF over GST control)"
same,binding signal,ELK3,"1.22 fold enrichment (6-mer frequency, TF over GST control)"
same,binding signal,FEV,"1.23 fold enrichment (6-mer frequency, TF over GST control)"
same,binding signal,ETV5,"1.27 fold enrichment (6-mer frequency, TF over GST control)"
same,binding signal,HSF1,"1.23 fold enrichment (6-mer frequency, TF over GST control)"
same,binding signal,SPIC,"1.35 fold enrichment (6-mer frequency, TF over GST control)"
same,binding signal,ELF4,"1.33 fold enrichment (6-mer frequency, TF over GST control)"
same,binding signal,ELK4,"1.32 fold enrichment (6-mer frequency, TF over GST control)"
same,binding signal,ETV2,"1.26 fold enrichment (6-mer frequency, TF over GST control)"
same,binding signal,ELF3,"1.27 fold enrichment (6-mer frequency, TF over GST control)"
same,binding signal,CRX,"1.16 fold enrichment (6-mer frequency, TF over GST control)"
same,binding signal,ETV1,"1.29 fold enrichment (6-mer frequency, TF over GST control)"
